# Results reported in PubChem BioAssay AID588676 (Johns Hopkins Ion Channel Center, 2011).
# In all, about 310,000 compounds went through this assay and about 3,900 (1.3%) were called active.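 Rule for the calls: active = calcium-response B-score plate-corrected more than 3 library SD below zero, starting fluorescence within 5 deviations, no agonist response on first addition; inactive = the rest.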 Many of the other results were omitted from the sample, so actives are more common in it than they were.
# Target: Mas-related G-protein coupled receptor member X1 (Homo sapiens) (UniProt Q96LB2)
# Sequence (Q96LB2 whole entry, looked up): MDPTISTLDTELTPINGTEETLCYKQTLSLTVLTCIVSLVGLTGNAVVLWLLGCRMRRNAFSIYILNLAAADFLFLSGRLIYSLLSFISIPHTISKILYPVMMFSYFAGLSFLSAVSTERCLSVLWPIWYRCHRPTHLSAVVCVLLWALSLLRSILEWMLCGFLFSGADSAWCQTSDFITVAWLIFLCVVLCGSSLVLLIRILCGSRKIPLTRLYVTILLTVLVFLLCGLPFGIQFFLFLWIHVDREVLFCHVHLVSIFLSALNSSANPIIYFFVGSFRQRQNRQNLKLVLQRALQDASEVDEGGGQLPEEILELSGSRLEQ
# Assay: antagonists of human MrgX1 receptor, primary screen, HEK293 cells, Fluo-4 calcium flux (AID 588676);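 for B-score: peak minus trough fluorescence over baseline after final BAM8-22 challenge near maximal dose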
# Settings: Fluo-4, BAM8-22 antagonism, at 10 µM; active compounds read low
row,Compound,B-score
1,O=C(COC(=O)c1ncc(Cl)c(Cl)c1Cl)NNC(=O)c1ccccc1,-4.63 (active)
2,Nc1ccc(SCCN2C(=O)c3ccccc3C2=O)cc1,inactive
3,CCOC(=O)c1ccc(NC(=O)c2cccnc2)cc1,inactive
4,O=C(NCc1ccccn1)c1ccc2nc(-c3ccco3)c(-c3ccco3)nc2c1,inactive
5,CC(C)(C)c1ccc(C(CC(=O)O)NS(=O)(=O)Cc2ccccc2)cc1 (centres undefined),inactive
6,CCNC(=O)c1c(O)c2cccc3c2n(c1=O)CC3,-5.85 (active)
7,O=S(=O)(NC1CCCCC1N1CCCCC1)c1ccc(Cl)cc1 (centres undefined),inactive
8,COC(=O)COc1ccc(S(=O)(=O)Nc2ccc(NC(C)=O)cc2)cc1,inactive
9,COc1ccc(C(=O)NCCn2nc(C)cc2C)cc1OC1CCN(C(C)=O)CC1,inactive
10,CC(C)NC(=O)NNc1c(Cl)cncc1Cl,inactive
11,CC(=O)c1c(C)[nH]c(C(=O)NCCCN2CCCC2)c1C,inactive
12,O=C(COc1ncnc2ccccc12)NC(=O)NCc1ccccc1,inactive
13,O=C(NCCc1c[nH]c2ccccc12)c1cccc(Br)c1,inactive
14,Cc1ccccc1S(=O)(=O)N1[C@@H](c2cccc(Cl)c2)C(C(=O)O)=CC[C@H]1c1ccc(Cl)cc1,inactive
15,O=C(NNC(=O)c1csc(-c2cccnc2)n1)Nc1ccc(Cl)cc1,inactive
16,O=C(Nc1ccc(C(=O)O)c(O)c1)c1ccccc1,inactive
17,CN1CCC(=O)N([C@H](CO)Cc2ccccc2)CC1,inactive
18,C/C(=N\NC(=O)Cc1ccc(F)cc1)c1ccc(F)cc1,-8.25 (active)
19,Cc1cccc(-n2c(Cc3cc(=O)[nH]c(=O)[nH]3)nnc2SCC(=O)Nc2cccc(C(F)(F)F)c2)c1,inactive
20,CC1CCN(S(=O)(=O)c2nnc(NC(=O)COc3ccccc3F)s2)CC1,-4.6 (active)
21,COC(=O)C(C(=O)Nc1cccc(C)n1)C1CCCCCC1 (centres undefined),inactive
22,C=CCNC(=O)c1sc(SC)cc1-c1ccc(Cl)cc1,inactive
23,Cc1ccc2nc(-c3ccc(NC(=O)CN(C)S(=O)(=O)c4ccccc4)cc3)sc2c1,-4.7 (active)
24,N/C(=N\OS(=O)(=O)c1cccc([N+](=O)[O-])c1)c1ccncc1,inactive
25,COc1ccc(-n2c(SCC(=O)NCc3ccco3)nnc2-c2c[nH]c3ccccc23)cc1,-6.52 (active)
26,O=C(O)c1ccc2c(c1)C(=O)N(c1ccc(/C=C/C(=O)c3ccccc3)cc1)C2=O,-6.62 (active)
27,CC(=O)c1cccc(NC(=S)N2CCCC2)c1,inactive
28,CCN1CCN(CCNC(=O)c2ccc3c(c2)NC(=O)/C(=C\c2ccc(OC)c(OC)c2)S3)CC1,inactive
29,COc1ccccc1N(CC(=O)NC1CCCC1)C(=O)C1(C)CC(=O)N=C2C=CC(C)=CN21 (centres undefined),inactive
